This is part of a sample that, as a whole, favours compounds with a hit. Of some 83,000 tested, about 20% had one in any assay.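 Cell lines were cultured in 96-well plates, exposed to a single compound concentration, and assessed for percent growth 48 hours later.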 A number with no mark means an inactive call. The source made the active and inactive calls. Rule for the calls: active = growth percent below 10; inactive = the rest.
Experiments:
Test in all cases: NCI-60 one-dose screen, 48 h (100 = growth as untreated, 0 = no growth, -100 = all killed)
Conditions in all cases: 10 µM unless noted
T-47D breast = test system: T-47D breast
MDA-MB-435 melanoma = test system: MDA-MB-435 melanoma
SW-620 colon = test system: SW-620 colon
MCF7 breast = test system: MCF7 breast
HCT-116 colon = test system: HCT-116 colon
HCC-2998 colon = test system: HCC-2998 colon
KM12 colon = test system: KM12 colon
MDA-MB-468 breast = test system: MDA-MB-468 breast
BT-549 breast = test system: BT-549 breast

| SMILES | growth (T-47D breast) | growth (MDA-MB-435 melanoma) | growth (SW-620 colon) | growth (MCF7 breast) | growth (HCT-116 colon) | growth (HCC-2998 colon) | growth (KM12 colon) | growth (MDA-MB-468 breast) | growth (BT-549 breast) |
| --- | --- | --- | --- | --- | --- | --- | --- | --- | --- |
| Fc1ccc(F)c(CNc2nc(SCCN3CCOCC3)nc3c2cnn3CC(Cl)c2ccc(Br)cc2)c1 (stereo not drawn) | 10.8% | -13.3% (active) | -3.05% (active) | 2.55% (active) | 16.8% | 24.7% | 4.2% (active) | -22.9% (active) |  |
| COC(=O)c1c(C(=O)OC)c2ccc3c4ccccc4ccc3n2c1C(=O)C(C)Br (stereo not drawn) | 36.5% | 10.3% | 9.86% (active) | 6.04% (active) | 14% | 67.9% | 91.5% | 50.7% |  |
| Fc1ccccc1CNc1nc(SCCN2CCOCC2)nc2c1cnn2CC(Cl)c1ccc(Br)cc1 (stereo not drawn) | 14.2% | 29.6% | -51% (active) | 21.3% | 26.1% | 21.4% | 8.13% (active) | 22.1% |  |
| COc1cc(NC(=O)C(C)C)ccc1C(=O)NC(=S)Nc1ccc(S(N)(=O)=O)cc1 | 99.5% | 106% | 107% | 101% | 106% | 116% | 100% | 123% |  |
| Nc1cc(-c2c[nH]c3ccc(Cl)cc23)nc2cc(-c3c[nH]c4ccccc34)nn12 | -5.16% (active) | -51% (active) | -79.6% (active) | -68.3% (active) | -83.9% (active) | -81.2% (active) | -70.5% (active) | -72.3% (active) |  |
| Cc1cc(N=C(N)c2ccccc2)ccc1OCCCCCCCCn1ccnc1 | 26.4% |  | 20% | -4.6% (active) | 11.4% | -32.6% (active) |  | 2.88% (active) |  |
| O=C1Nc2cc(-c3ccc(NS(=O)(=O)c4ccc(F)c(Cl)c4)cc3)ccc2/C1=C/c1ccc[nH]1 | 14.7% | 55.1% | 33.9% |  | 12% | 17.1% | 13.6% |  | 19.7% |
| Nc1cc(-c2c[nH]c3ccc(F)cc23)nc2cc(-c3c[nH]c4ccccc34)nn12 | 18.3% | 4.81% (active) | -66.1% (active) | -22.9% (active) | -41.8% (active) | -59.2% (active) | -54.1% (active) | -18.9% (active) |  |
| Cc1cccc(/C=C/c2ccc(NC(=S)NCCCCN(C)C)cc2)c1 | -67.8% (active) | -90% (active) | -85.3% (active) | -73.7% (active) | -45.1% (active) | -92.7% (active) | -48.6% (active) | -83.5% (active) | -72.6% (active) |
| Oc1ccc(Cl)c(Nc2nc(SCCN3CCOCC3)nc3c2cnn3CC(Cl)c2ccc(Br)cc2)c1 (stereo not drawn) | 0% (active) | 12% | 30.4% | 5.55% (active) | 13.8% | 9.56% (active) | 17.1% | -26.7% (active) |  |
| COc1cccc(C(N)=Nc2ccc(OCCCCCCCCn3cncn3)cc2)c1 | 52% |  | 21.2% | 18.3% | 12.5% | 23.4% |  | 24.8% |  |
| CC(C)(C)C(=O)C1CC(C#N)=C2C=Cc3c(ccc4ccccc34)N21 (stereo not drawn) | 72.8% | 97.9% | 102% | 63% | 93.1% | 99.7% | 97% | 96.2% |  |
| Cn1cc(-c2cc3nc(-c4c[nH]c5ccccc45)cc(N)n3n2)c2ccccc21 | -69.4% (active) | -81.8% (active) | -77.1% (active) | -67.4% (active) | -74.2% (active) | -78.2% (active) | -33.9% (active) | -53.9% (active) |  |
| ClC(Cn1ncc2c(Nc3cccc(Br)c3)nc(SCCN3CCOCC3)nc21)c1ccc(Br)cc1 (stereo not drawn) | -2.99% (active) | -4.97% (active) | -32.1% (active) | -5.44% (active) | 6.22% (active) | 3.46% (active) | -20% (active) | -18% (active) |  |
| Oc1ccc(Cl)c(Nc2ncnc3c2cnn3CC(Cl)c2ccc(Br)cc2)c1 (stereo not drawn) | 32.9% | 57.7% | 67.1% | 49.7% | 40.8% | 98.3% | 85.9% | 26.2% |  |
| Cc1cnc2ccc(Oc3ccccc3-c3ccccc3)nn12 | 110% | 110% | 124% | 93% | 101% | 113% | 107% | 108% | 107% |
| CCN1C(=O)N(CC)C2NNC(Sc3c(C(=O)O)c4ccccc4n(CCC(C)C)c3=O)=NC21 (stereo not drawn) | 73.5% | -53.6% (active) | 28.4% | 9.16% (active) | 3.95% (active) | 3.88% (active) | 21.3% | 7.98% (active) |  |
| NC(=Nc1ccc(OCCCCCCCCn2cnnn2)cc1)c1ccccc1 | 45.6% |  | 22.5% | 13.4% | 15.2% | 17.1% | 10.5% | 20.9% | 18.9% |
| O=C(Nc1ccc(-c2ccc3c(c2)NC(=O)/C3=C\c2ccc[nH]2)cc1)Nc1cccc(Cl)c1 | -1.23% (active) | 10.1% | 13.9% | -9.34% (active) | 2.08% (active) | -24.2% (active) | -22.3% (active) | -55.5% (active) | -1.48% (active) |
| COc1ccc(N=Nc2c(N)nn3c(-c4cc5cc(Br)ccc5oc4=O)ccnc23)cc1 | 10.8% | 54.2% | 56.1% | 26.4% | 23.8% | 20.2% | 36.1% | -22.7% (active) | -2.5% (active) |
| Oc1ccc(F)c(Nc2nc(SCCN3CCOCC3)nc3c2cnn3CC(Cl)c2ccc(Br)cc2)c1 (stereo not drawn) | -6.68% (active) | 17.8% | 29.3% | 7.39% (active) | 14.9% | 15.8% | 11% | -20.5% (active) |  |
| COC(=O)c1cc(C(=O)C(Br)Br)n2c1ccc1c3ccccc3ccc12 | 1.99% (active) | 79% | 45.2% | 5.77% (active) | 49.6% | 43.5% | 39.7% | -8.15% (active) |  |
| Cc1ccc(O)cc1Nc1nc(SCCN2CCOCC2)nc2c1cnn2CC(Cl)c1ccc(Br)cc1 (stereo not drawn) | -2.49% (active) | 12.6% | 32.9% | 5.88% (active) | 2.84% (active) | 1.63% (active) | 17% | -55.7% (active) |  |
| COc1ccc2[nH]cc(-c3cc(N)n4nc(-c5c[nH]c6ccccc56)cc4n3)c2c1 | -21.8% (active) | -79% (active) | -70.4% (active) | -81.6% (active) | -82.1% (active) | -76.2% (active) | -48.8% (active) | -67.8% (active) |  |
| Cc1ccc(C2CC(c3ccc(NC(=S)Nc4ccccc4)cc3)=NN2c2ccc(S(N)(=O)=O)cc2)cc1 (stereo not drawn) | 24.5% | 23.6% | 19.8% | 2.64% (active) | 10.1% | -16.9% (active) | 2.95% (active) | 9.79% (active) | -10% (active) |
| COc1ccc2c(c1)c(-c1cc(N)n3nc(-c4c[nH]c5ccccc45)cc3n1)cn2C | -63.5% (active) | -74% (active) | -89.5% (active) | -72% (active) | -85.9% (active) | -80.6% (active) | -74.8% (active) | -73.8% (active) |  |
| Clc1ccc(CNc2nc(SCCN3CCOCC3)nc3c2cnn3CC(Cl)c2ccc(Br)cc2)cc1 (stereo not drawn) | 22.4% | 27.6% | 19.2% | 10.1% | 22.7% | 30.9% | 28% | 39.9% |  |
| O=C(N=Nc1c(O)[nH]c2ccc(Cl)cc12)c1ccc2nc(-c3ccc(Cl)cc3)[nH]c2c1 | -2.02% (active) | -32.9% (active) | 3.1% (active) | 1.03% (active) | 9.89% (active) | -34.6% (active) | 42.3% | -80.7% (active) | 49% |
| Nc1nnc(CS(=O)(=O)c2ccccc2)s1 | 102% | 113% | 108% | 101% | 107% | 103% | 101% | 111% |  |

Reference: PubChem BioAssay (NCI)
